Test results reported in the supplement of paper PMC4466140.

Each binder was assayed against ScBbc1 (assay: SPOT peptide array binding signal intensity (averaged, normalized) (arbitrary units (background-subtracted, floor 0; scale differs between SH3 domains)); higher = stronger binding of the SH3 domain to the peptide).
Summary of the method: (§1)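 E. coli BL21(DE3) was used to express GST-fused SH3 domains from four yeast species, which were then purified on glutathione Sepharose. These were incubated at 10 μg/ml in TBS-based blocking buffer overnight at 4°C on cellulose membranes carrying synthetic 15-mer peptides, in which cysteines were replaced by serines. Binding signal is the replicate average of normalized, background-subtracted spot intensity, in arbitrary units that differ between domains.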

Binder | SPOT peptide array binding signal intensity
NFLRLLIGLPSQNEL | 0.5

Each binder was assayed against ScBem1-D1 in the same assay as above.
Summary of the method: as §1

Binder | SPOT peptide array binding signal intensity
NFLRLLIGLPSQNEL | 18

What follows are binders tested against ScBzz1-D1 in the same assay as above.
Summary of the method: as §1

Binder | SPOT peptide array binding signal intensity
NFLRLLIGLPSQNEL | 19

These binders were tested against ScBzz1-D2 in the same assay as above.
Summary of the method: as §1

Binder | SPOT peptide array binding signal intensity
NFLRLLIGLPSQNEL | 21

These binders were tested against ScCyk3 in the same assay as above.
Summary of the method: as §1

Binder | SPOT peptide array binding signal intensity
NFLRLLIGLPSQNEL | 101

Each binder was assayed against ScFus1 in the same assay as above.
Summary of the method: as §1

Binder | SPOT peptide array binding signal intensity
NFLRLLIGLPSQNEL | 1020

What follows are binders tested against ScHof1 in the same assay as above.
Summary of the method: as §1

Binder | SPOT peptide array binding signal intensity
NFLRLLIGLPSQNEL | 1.5

The binders below were run against ScHse1 in the same assay as above.
Summary of the method: as §1

Binder | SPOT peptide array binding signal intensity
NFLRLLIGLPSQNEL | 2880

These binders were tested against ScLsb1 in the same assay as above.
Summary of the method: as §1

Binder | SPOT peptide array binding signal intensity
NFLRLLIGLPSQNEL | 0.75

Each binder was assayed against ScLsb2 in the same assay as above.
Summary of the method: as §1

Binder | SPOT peptide array binding signal intensity
NFLRLLIGLPSQNEL | ≤ 0

The binders below were run against ScLsb3 in the same assay as above.
Summary of the method: as §1

Binder | SPOT peptide array binding signal intensity
NFLRLLIGLPSQNEL | 276

The binders below were run against ScLsb4 in the same assay as above.
Summary of the method: as §1

Binder | SPOT peptide array binding signal intensity
NFLRLLIGLPSQNEL | ≤ 0

The binders below were run against ScMyo3 in the same assay as above.
Summary of the method: as §1

Binder | SPOT peptide array binding signal intensity
NFLRLLIGLPSQNEL | 4

These binders were tested against ScMyo5 in the same assay as above.
Summary of the method: as §1

Binder | SPOT peptide array binding signal intensity
NFLRLLIGLPSQNEL | ≤ 0

Each binder was assayed against ScNbp2 in the same assay as above.
Summary of the method: as §1

Binder | SPOT peptide array binding signal intensity
NFLRLLIGLPSQNEL | 53

What follows are binders tested against ScPex13 in the same assay as above.
Summary of the method: as §1

Binder | SPOT peptide array binding signal intensity
NFLRLLIGLPSQNEL | ≤ 0

What follows are binders tested against ScRvs167 in the same assay as above.
Summary of the method: as §1

Binder | SPOT peptide array binding signal intensity
NFLRLLIGLPSQNEL | 11.7

Each binder was assayed against ScSho1 in the same assay as above.
Summary of the method: as §1

Binder | SPOT peptide array binding signal intensity
NFLRLLIGLPSQNEL | 1160

What follows are binders tested against ScSla1-D1-D2 in the same assay as above.
Summary of the method: as §1

Binder | SPOT peptide array binding signal intensity
NFLRLLIGLPSQNEL | ≤ 0

Each binder was assayed against ScSla1-D3 in the same assay as above.
Summary of the method: as §1

Binder | SPOT peptide array binding signal intensity
NFLRLLIGLPSQNEL | 8.5

Each binder was assayed against SpAbp1-D1 in the same assay as above.
Summary of the method: as §1

Binder | SPOT peptide array binding signal intensity
NFLRLLIGLPSQNEL | 1

These binders were tested against SpBbc1 in the same assay as above.
Summary of the method: as §1

Binder | SPOT peptide array binding signal intensity
NFLRLLIGLPSQNEL | 3.75

These binders were tested against SpBzz1-D1 in the same assay as above.
Summary of the method: as §1

Binder | SPOT peptide array binding signal intensity
NFLRLLIGLPSQNEL | 22

These binders were tested against SpBzz1-D2 in the same assay as above.
Summary of the method: as §1

Binder | SPOT peptide array binding signal intensity
NFLRLLIGLPSQNEL | ≤ 0

The binders below were run against SpCyk3 in the same assay as above.
Summary of the method: as §1

Binder | SPOT peptide array binding signal intensity
NFLRLLIGLPSQNEL | 7

The binders below were run against SpHof1 in the same assay as above.
Summary of the method: as §1

Binder | SPOT peptide array binding signal intensity
NFLRLLIGLPSQNEL | 121

These binders were tested against SpHof1-2 in the same assay as above.
Summary of the method: as §1

Binder | SPOT peptide array binding signal intensity
NFLRLLIGLPSQNEL | 31.5

These binders were tested against SpHof1-3 in the same assay as above.
Summary of the method: as §1

Binder | SPOT peptide array binding signal intensity
NFLRLLIGLPSQNEL | 443

Each binder was assayed against SpHse1 in the same assay as above.
Summary of the method: as §1

Binder | SPOT peptide array binding signal intensity
NFLRLLIGLPSQNEL | 3340

What follows are binders tested against SpLsb1 in the same assay as above.
Summary of the method: as §1

Binder | SPOT peptide array binding signal intensity
NFLRLLIGLPSQNEL | ≤ 0

What follows are binders tested against SpLsb4 in the same assay as above.
Summary of the method: as §1

Binder | SPOT peptide array binding signal intensity
NFLRLLIGLPSQNEL | ≤ 0

These binders were tested against SpMyo1 in the same assay as above.
Summary of the method: as §1

Binder | SPOT peptide array binding signal intensity
NFLRLLIGLPSQNEL | 0.5

These binders were tested against SpNbp2 in the same assay as above.
Summary of the method: as §1

Binder | SPOT peptide array binding signal intensity
NFLRLLIGLPSQNEL | 52.5

These binders were tested against SpPex13 in the same assay as above.
Summary of the method: as §1

Binder | SPOT peptide array binding signal intensity
NFLRLLIGLPSQNEL | 52

These binders were tested against SpRvs167 in the same assay as above.
Summary of the method: as §1

Binder | SPOT peptide array binding signal intensity
NFLRLLIGLPSQNEL | 9.83

Each binder was assayed against SpSla1-D1-D2 in the same assay as above.
Summary of the method: as §1

Binder | SPOT peptide array binding signal intensity
NFLRLLIGLPSQNEL | 4

The binders below were run against SpSla1-D3 in the same assay as above.
Summary of the method: as §1

Binder | SPOT peptide array binding signal intensity
NFLRLLIGLPSQNEL | 8
